# Shown are actives, neighbours in structure and some others; about 18% of the full set was active somewhere.
# VDR inh – Inhibitors of the vitamin D receptor (VDR): qHTS | Vitamin D3 receptor (Homo sapiens), P11473 | VDR-SRC2-3 peptide fluorescence polarization, 2 h | Potency, µM, inactives show max response, negative = inhibition, usual class: inhibitors | 0.93% of 400,000 active
#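 Fluorescence polarization assay of small-molecule disruption of VDR binding to coregulator peptide SRC2-3. Compounds and controls pin-transferred, then read after 2 h incubation at ambient room temperature.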
# TDP1 block – qHTS Assay for Inhibitors of Tyrosyl-DNA Phosphodiesterase (TDP1) | recombinant TDP1, AlphaScreen DNA substrate cleavage | Potency, µM (highest dose often 130 µM), without a hit: at the top dose activity change, negative = inhibition, usual class: inhibitors | Tyrosyl-DNA phosphodiesterase 1 (Homo sapiens), Q9NUW8 | 0.28% of 350,000 active; note: nearly all actives have a fitted effect of over 40% in size
# Target sequence (Q9NUW8 whole entry, looked up): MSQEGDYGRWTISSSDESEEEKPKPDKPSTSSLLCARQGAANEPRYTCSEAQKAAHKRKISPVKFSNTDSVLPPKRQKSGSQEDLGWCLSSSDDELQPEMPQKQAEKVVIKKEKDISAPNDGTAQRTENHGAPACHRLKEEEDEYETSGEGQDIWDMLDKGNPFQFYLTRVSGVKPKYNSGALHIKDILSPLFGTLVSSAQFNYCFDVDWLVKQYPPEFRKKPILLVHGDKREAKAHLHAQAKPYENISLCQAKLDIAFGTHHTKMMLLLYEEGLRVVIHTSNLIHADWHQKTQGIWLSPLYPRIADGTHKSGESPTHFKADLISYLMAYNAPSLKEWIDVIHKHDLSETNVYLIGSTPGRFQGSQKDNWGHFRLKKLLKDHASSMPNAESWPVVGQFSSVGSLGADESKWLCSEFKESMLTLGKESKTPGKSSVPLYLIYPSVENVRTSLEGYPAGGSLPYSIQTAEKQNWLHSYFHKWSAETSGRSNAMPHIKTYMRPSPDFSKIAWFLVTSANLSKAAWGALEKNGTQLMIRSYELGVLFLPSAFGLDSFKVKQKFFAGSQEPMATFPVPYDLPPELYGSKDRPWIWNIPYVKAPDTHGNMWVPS
#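 E. coli-derived human Tdp1, 1 nM final. Cpd preinc 15 min RT; substrate 15 nM final, 5 min RT; AS bead mix 10 ug/ml final, 10 min RT. Signal loss = tyrosine-FITC cleavage. No-enzyme wells = max signal.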
# DT40 TDP1 no CPT – qHTS for Inhibitors of human tyrosyl-DNA phosphodiesterase 1 (TDP1): qHTS in cells in absence of CPT; DT40 Tdp1-/- hTDP1 cells, no CPT, ATP luminescence, 48 h; Potency, µM (doses to about 46.2 µM), for the others: top-dose activity change, negative = growth inhibition, usual class: inhibitors; 15% of 420,000 active; AID 686978, 2013; note: nearly all actives have a fitted effect of over 55% in size
#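 Growth of hTDP1-complemented DT40 Tdp1-knockout cells is measured by ATP luminescence after at least 48 hr compound exposure at 37 °C, with DMSO substituting for the 20 nM CPT used in the parallel screen.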
# GCN5L2 inh – qHTS Assay for Inhibitors of GCN5L2; Histone acetyltransferase KAT2A (Homo sapiens), Q92830; 0.21% of 390,000 active; Potency, µM (top dose mostly 58.9 µM), without a hit: at the top dose activity change, negative = inhibition, usual class: inhibitors; GCN5L2 HAT assay, ThioGlo1 CoA-SH fluorescence
#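 GCN5L2 (20nM final) in 50mM HEPES, 0.1mM EDTA pH 7.5, 0.01% Tween-20 was preincubated 15 min at room temperature with compound, then given ThioGlo1 (50uM), H3(1-25) peptide (75uM) and acetyl-CoA (70uM); CoA-thiol fluorescence (Ex340/Em540) was read at 0 and 20 min.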
# DT40 TDP1 CPT – qHTS for Inhibitors of human tyrosyl-DNA phosphodiesterase 1 (TDP1): qHTS in cells in presence of CPT; chicken DT40 Tdp1-/-;hTDP1 cells + 20 nM CPT, ATP luminescence, 48 h; Potency, µM (doses to about 46.2 µM), for inactives: at the top dose activity change, negative = growth inhibition, usual class: inhibitors; 12% of 420,000 active; AID 686979, 2013; note: nearly all actives have a fitted effect of over 55% in size
#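 Chicken DT40 Tdp1-/- cells complemented with human TDP1, 400 cells/well, exposed to compounds plus 20 nM camptothecin for at least 48 h at 37 C; viability read as ATP content by CellTiter-Glo luminescence.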
# PLK1 PBD block – qHTS for Inhibitors of PLK1-PDB (polo-like kinase 1 - polo-box domain): Primary Screen; Serine/threonine-protein kinase PLK1 (Homo sapiens), P53350; Plk1 PBD binding of FITC phosphopeptide, fluorescence polarization; Potency, µM, for the others: max response, negative = inhibition, most hits filed as inhibitors; 2.8% of 360,000 active; note: series mostly up to about 57 µM; nearly all actives have a fitted effect of over 65% in size
# An asterisk follows results filed as active; ? = inconclusive; . = not tested or not shown; ! = a repeat was not active; [ ] = another dose, or the depositor's remark. Calls come from the whole dose curve; as a rule, active = well fitted curve in the direction sought with a large enough effect; inconclusive = small, poorly fitted or top-dose-only effect, or another doubt; inactive = no such curve, though single readings can be large; an effect the other way counts as inactive or inconclusive. % is set by controls: 0 for no effect and ±100 for the full control effect; potency is the fitted concentration of half-maximal effect.
SMILES,VDR inh,TDP1 block,DT40 TDP1 no CPT,GCN5L2 inh,DT40 TDP1 CPT,PLK1 PBD block
CCCC(=O)Nc1cccc(NC(=O)c2cccc([N+](=O)[O-])c2C)c1,-3%,4%,?,-3%,?,6%
CCCNc1nc2c(c(=O)n(C)c(=O)n2C)n1Cc1cccc(C)c1,10%,2%,5.8µM*,1%,7.3µM*,2%
C[C@H](CO)N1C[C@H](C)[C@@H](CN(C)S(=O)(=O)c2ccccc2F)Oc2ncc(Br)cc2C1=O,.,.,-26%,.,-20%,-8%
O=C(CN1C(=O)CSC1=O)Nc1ccc(F)c(F)c1F,-17%,4%,?,-3%,?,24µM*
N=c1ccn2c(n1)OCC1C2O[C@@H](O)[C@H]1O (stereo not given in full),-5%,2%,0.15µM*,.,0.13µM*,.
CC1c2cc3c(cc2CCN1S(=O)(=O)c1ccccc1)OCCCO3 (stereo not given),-1%,0%,-20%,-2%,?,-2%
CCCOc1ccc(F)cc1-c1cc(C(=O)Nc2ccc(OC)cc2OC)[nH]n1,.,.,18µM*,.,?,-13%
CCCCC(=O)N1CCc2cc(OC)c(OC)cc2C1COc1ccc(C(=O)OCC)cc1 (stereo not given),9%,8%,18µM*,-8%,?,.
CC(=O)Nc1ccccc1-c1nc2ccccc2n(C(C)C(=O)c2ccc(C)c(C)c2)c1=O (stereo not given),27%,14%,?,0%,?,.
O=C(NCCc1c[nH]c2ccccc12)/C(=C\c1cccs1)NC(=O)c1ccccc1,-5%,5%,?,-2%,?,27µM*
Cc1sc(N/N=C/c2ccco2)nc1-c1ccccc1,-8%,8%,23µM*,-7%,?,-6%
CCOC(=O)C1CCCN(c2cc(C)nc3c(-c4ccccc4OC)c(C)nn23)C1 (stereo not given),12%,-2%,?,-3%,13µM*,.
O=C1C(c2ccc(F)cc2)N(CCc2ccccc2)C(=O)CN1C1CCCCCC1 (stereo not given),-7%,5%,13µM*,2%,?,.
C=C(CCO)C1=CCN(S(=O)C(C)(C)C)[C@@H]1CCO (stereo not given in full),-2%,.,-4%,.,-3%,-26%
COc1ccc(OC)c(NC(=O)c2cccc(NC(=O)c3ccco3)c2)c1,.,.,?,.,?,1%
COc1cc(NC(=O)Cn2c(=O)n(-c3cccc(C)c3)c(=O)c3c(C)c(C)sc32)cc(OC)c1,6%,-1%,-29%,3%,21µM*,-18%
C=CCn1c(=S)sc2c(=O)[nH]cnc21,-26%,0%,-13%,-2%,-11%,-13%
COc1cc(-c2ccno2)ccc1S(=O)(=O)N1CCN(c2ccc(F)cc2)CC1,13%,8%,7.3µM*,-2%,?,.
O=C(CCCn1c(=S)[nH]c2cc3c(cc2c1=O)OCO3)N1CCN(c2ccccc2F)CC1,8%,3%,18µM*,-3%,?,1%
CCN(C(=O)c1ccc(Cl)c([N+](=O)[O-])c1)c1ccccc1,-3%,-2%,15µM*,7%,?,0%
O=C(CSc1ccc(Cl)cc1)N1CCN(c2ccc([N+](=O)[O-])cc2Cl)CC1,-19%,2%,18µM*,-6%,?,-19%
COC(=O)Cn1cc(C(=O)C2CC2)c2ccccc21,-1%,9%,-17%,-15%,-1%,-10%
O=C(Nc1nnc(S(=O)(=O)N2CCCC2)s1)c1ccc(F)cc1,13%,4%,-12%,-1%,7%,.
Cc1ccccc1N=C(N)Nc1ccccc1C,2%,3%,?,-2%,27µM*!,-16%
CCCn1c(SCC(=O)Nc2ccc3c(c2)OCO3)nc2c1c(=O)n(C)c(=O)n2C,1%,3%,-30%,-9%,-23%,-5%
SMILES,VDR inh,TDP1 block,DT40 TDP1 no CPT,GCN5L2 inh,DT40 TDP1 CPT,PLK1 PBD block
Cc1ccc(NC(=O)CCn2c(=S)oc3ccccc32)cc1F,3%,.,?,-11%,-17%,-11%
N#Cc1c(/N=C/C=C/c2ccccc2)sc2c1CCCC2,?,8%,-14%,38%,?,9.5µM*
O=C(CCNC(=O)c1ccc(Cl)cc1)NCc1ccco1,-8%,-12%,-13%,-2%,-7%,-1%
S=C(NCCc1ccccc1)Nc1ccc(Br)cc1,-8%,5%,23µM*,-5%,?,-16%
Cc1cccc(NS(=O)(=O)c2ccc(C(=O)N3CCCC3)cc2)c1C,-13%,.,15µM*,-5%,-17%,-8%
O=c1c2c(nc3cc(-c4cccc(F)c4)[nH]n13)CCC2,-11%,2%,?,-1%,-3%,24µM*
COCCN1C(=O)COc2ccccc2C1C(=O)Nc1c(C)cccc1C (stereo not given),.,.,-17%,.,0%,-1%
COC(=O)Cn1c2ccc(Cl)cc2c2nc(C)sc21,-10%,1%,-20%,-3%,9%,-7%
Cc1ccc([N+](=O)[O-])cc1N/C=C1\CCCCC1=O,8%,5%,?,-1%,?,-8%

# Bioassay records (PubChem)
